Data as given in PubChem BioAssay (EPA / NIEHS).
Activity calls are given as the source filed them. How the source made its calls: active means hit-call score of the fitted dose curve at least 0.9, where 1 is the maximum; inactive means score below 0.9.

Key:
[1] = read-out: Tumor necrosis factor receptor superfamily member 6 (Homo sapiens) (UniProt P25445); test: LTEA_HepaRG_FAS: Life Technologies and Expression Analysis (LTEA) Assay for Fas cell surface death receptor (FAS) using HepaRG (AID 2283447); details: mRNA level, 48 h; actives raise or lower the signal
How it was run: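 Differentiated human HepaRG cells, pre-cultured 48 h, were exposed in duplicate for 48 h to 8-point half-log concentrations (top 100 uM, 0.5% DMSO) in serum-free induction medium; FAS mRNA measured by qRT-PCR, normalized to ACTB/GAPDH/POLR2A, bidirectional fit versus DMSO.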

[2] = read-out: Fatty acid synthase (Homo sapiens) (UniProt P49327); test: LTEA_HepaRG_FASN: Life Technologies and Expression Analysis (LTEA) Assay for Fatty Acid Synthase (FASN) using HepaRG (AID 2283448); details: mRNA level, 48 h; actives raise or lower the signal
How it was run: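 In human HepaRG cultures, 48 h chemical exposure (up to 100 uM, 0.5% DMSO) preceded TaqMan qRT-PCR of FASN.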

[3] = read-out: Cyclin D2 (CCND2), CCND2 (gene 894); test: LTEA_HepaRG_CCND2: Life Technologies and Expression Analysis (LTEA) Assay for Cyclin D2 (CCND2) using HepaRG (AID 2283449); details: mRNA level, 48 h; actives raise or lower the signal;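 further: CCND2 transcript measured by TaqMan qRT-PCR and normalised to three housekeeping genes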
How it was run: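 In this HepaRG study, an eight-point concentration series (max 100 uM, 0.5% DMSO) is applied for 48 h. CCND2 mRNA change is derived by qRT-PCR normalised to ACTB, GAPDH and POLR2A.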

[4] = read-out: Cyclin Dependent Kinase Inhibitor 1A (CDKN1A), CDKN1A (gene 1026); test: LTEA_HepaRG_CDKN1A: Life Technologies and Expression Analysis (LTEA) Assay for Cyclin Dependent Kinase Inhibitor 1A (CDKN1A) using HepaRG (AID 2283450); details: mRNA level, 48 h; actives raise or lower the signal
How it was run: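 Cryopreserved HepaRG cells were plated and cultured 48 h, then switched to serum-free induction medium. Chemicals (eight half-log concentrations, top 100 uM, 0.5% DMSO) were applied for 48 h. Lysates underwent qRT-PCR for CDKN1A with housekeeping normalization.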

[5] = read-out: Cyclin D1 (CCND1), CCND1 (gene 595); test: LTEA_HepaRG_CCND1: Life Technologies and Expression Analysis (LTEA) Assay for Cyclin D1 (CCND1) using HepaRG (AID 2283451); details: mRNA level, 48 h; actives raise or lower the signal;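 on AC50: TaqMan qRT-PCR transcript level normalised to ACTB GAPDH and POLR2A housekeeping genes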
How it was run: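 Human liver HepaRG line; 48 h dosing, 8 conc. ≤100 uM, 0.5% DMSO; TaqMan qRT-PCR mRNA, 3 housekeeping genes; bidirectional curve fit vs DMSO.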

[6] = read-out: flavin-containing dimethylaniline monooxygenases 3 (FMO3), FMO3 (gene 2328); test: LTEA_HepaRG_FMO3: Life Technologies and Expression Analysis (LTEA) Assay for flavin-containing dimethylaniline monooxygenases 3 (FMO3) using HepaRG (AID 2283453); details: mRNA level, 48 h; actives raise or lower the signal;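 on AC50: FMO3 transcript by TaqMan qRT-PCR normalized to ACTB GAPDH and POLR2A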
How it was run: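 Eight-point concentration-response in serum-free HepaRG cultures (top 100 uM, 0.5% DMSO, 48 h). Read-out: FMO3 mRNA level normalized to three endogenous control genes, fitted bidirectionally versus vehicle.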

[7] = read-out: Cytochrome P450 (CYP1A1), CYP1A1 (gene 1543); test: LTEA_HepaRG_CYP1A1: Life Technologies and Expression Analysis (LTEA) Assay for Cytochrome P450 (CYP1A1) using HepaRG (AID 2283454); details: mRNA level, 48 h; actives raise or lower the signal
How it was run: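 Induction of CYP1A1 mRNA in a human hepatic cell line was measured 48 h after dosing, with 1 mM phenobarbital as induction positive control and 0.5% DMSO vehicle as baseline for bidirectional curve fitting.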

[8] = read-out: Forkhead box O1 (FOXO1), FOXO1 (gene 2308); test: LTEA_HepaRG_FOXO1: Life Technologies and Expression Analysis (LTEA) Assay for Forkhead box O1 (FOXO1) using HepaRG (AID 2283456); details: mRNA level, 48 h; actives raise or lower the signal
How it was run: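 Using one lot of HepaRG hepatic cells kept in 0.5% DMSO, the team applied test chemicals in duplicate, half-log dilutions from 100 uM, for 48 h. Expression, normalised to ACTB/GAPDH/POLR2A, was compared with vehicle in either direction.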

[9] = read-out: growth arrest and DNA damage 45 (GADD45A), GADD45A (gene 1647); test: LTEA_HepaRG_GADD45A: Life Technologies and Expression Analysis (LTEA) Assay for growth arrest and DNA damage 45 (GADD45A) using HepaRG (AID 2283458); details: mRNA level, 48 h; actives raise or lower the signal
How it was run: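 Eight-point concentration-response in HepaRG cells: 48 h chemical exposure, 0.5% DMSO vehicle, top dose 100 uM. Normalized qRT-PCR mRNA readout with bidirectional fitting relative to DMSO.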

[10] = read-out: Forkhead box O3 (FOXO3), FOXO3 (gene 2309); test: LTEA_HepaRG_FOXO3: Life Technologies and Expression Analysis (LTEA) Assay for Forkhead box O3 (FOXO3) using HepaRG (AID 2283459); details: mRNA level, 48 h; actives raise or lower the signal
How it was run: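 Gene-expression endpoint: FOXO3 transcript level by qRT-PCR in HepaRG cultures treated 48 h with chemicals up to 100 uM (half-log, 0.5% DMSO vehicle).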

[11] = read-out: ABC Transporter (ABCB1), ABCB1 (gene 5243); test: LTEA_HepaRG_ABCB1: Life Technologies and Expression Analysis (LTEA) Assay for ABC Transporter (ABCB1) using HepaRG (AID 2283460); details: mRNA level, 48 h; actives raise or lower the signal
How it was run: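 Human liver HepaRG line treated 48 h with up to 100 uM compound (eight half-log points, 0.5% DMSO); ABCB1 mRNA change fitted bidirectionally against DMSO controls.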

[12] = read-out: growth arrest and DNA damage 45 (GADD45B), GADD45B (gene 4616); test: LTEA_HepaRG_GADD45B: Life Technologies and Expression Analysis (LTEA) Assay for growth arrest and DNA damage 45 (GADD45B) using HepaRG (AID 2283461); details: mRNA level, 48 h; actives raise or lower the signal
How it was run: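 Values are bidirectional concentration-response fits against 0.5% DMSO controls. Underlying data: qRT-PCR mRNA levels in human HepaRG liver cells treated 48 h in serum-free induction medium, eight concentrations topping at 100 uM.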

[13] = read-out: ABC Transporter (ABCC3), ABCC3 (gene 8714); test: LTEA_HepaRG_ABCC3: Life Technologies and Expression Analysis (LTEA) Assay for ABC Transporter (ABCC3) using HepaRG (AID 2283462); details: mRNA level, 48 h; actives raise or lower the signal
How it was run: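 Differentiated HepaRG liver cells receive test chemicals at eight concentrations (max 100 uM) for 48 h. Expression of ABCC3 is quantified by qRT-PCR against ACTB, GAPDH and POLR2A, and activity is fitted in both directions against the DMSO control.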

[14] = read-out: ABC Transporter (ABCB11), ABCB11 (gene 8647); test: LTEA_HepaRG_ABCB11: Life Technologies and Expression Analysis (LTEA) Assay for ABC Transporter (ABCB11) using HepaRG (AID 2283463); details: mRNA level, 48 h; actives raise or lower the signal
How it was run: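 Using HepaRG cultures held in 0.5% DMSO, chemicals were tested at half-log dilutions from 100 uM for 48 h. Induction or suppression of ABCB11 mRNA, normalized to ACTB, GAPDH and POLR2A, was fitted bidirectionally against vehicle.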

[15] = read-out: ABC Transporter (ABCC2), ABCC2 (gene 1244); test: LTEA_HepaRG_ABCC2: Life Technologies and Expression Analysis (LTEA) Assay for ABC Transporter (ABCC2) using HepaRG (AID 2283464); details: mRNA level, 48 h; actives raise or lower the signal
How it was run: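 Gene expression of ABCC2 was determined by qRT-PCR in HepaRG cells exposed 48 h to chemicals (highest 100 uM, half-log dilutions). Activity was fitted in both directions relative to 0.5% DMSO vehicle.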

[16] = read-out: Broad substrate specificity ATP-binding cassette transporter ABCG2 (Homo sapiens) (UniProt Q9UNQ0); test: LTEA_HepaRG_ABCG2: Life Technologies and Expression Analysis (LTEA) Assay for ABC Transporter (ABCG2) using HepaRG (AID 2283465); details: mRNA level, 48 h; actives raise or lower the signal
How it was run: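 Gene expression of ABCG2 in HepaRG liver cells is quantified by qRT-PCR following 48 h exposure across an eight-point series topping at 100 uM. Values come from bidirectional fitting relative to DMSO vehicle.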

[17] = read-out: ATP-citrate lyase (ACLY), ACLY (gene 47); test: LTEA_HepaRG_ACLY: Life Technologies and Expression Analysis (LTEA) Assay for ATP-citrate lyase (ACLY) using HepaRG (AID 2283466); details: mRNA level, 48 h; actives raise or lower the signal
How it was run: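 ACLY expression changes in human HepaRG liver cells are quantified by qRT-PCR after 48 h exposure to test chemicals (maximum 100 uM, half-log steps). Values are fitted in both directions relative to 0.5% DMSO vehicle.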

[18] = CEETOX_H295R_TESTO: CeeTox H295R High-throughput Steroidogenesis Assay for Testosterone (TESTO) (AID 2283457); details: actives raise or lower the signal;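 on AC50: cells exposed to chemicals for 48 h before medium collection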
How it was run: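 Testosterone synthesis is assessed in human adrenocortical H295R cells after 48 h of chemical exposure, using HPLC-MS/MS of extracted medium. Activity is fitted in both directions against DMSO control.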

[19] = read-out: CFLAR gene, CFLAR (gene 8837); test: LTEA_HepaRG_CFLAR: Life Technologies and Expression Analysis (LTEA) Assay for CFLAR gene using HepaRG (AID 2283455); details: mRNA level, 48 h; actives raise or lower the signal
How it was run: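 Gain- or loss-of-signal changes in CFLAR transcript were fitted bidirectionally relative to 0.5% DMSO. Cells (HepaRG, duplicate wells) were dosed for 48 h across eight half-log concentrations topping at 100 uM; quantitation by TaqMan qRT-PCR.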

[20] = read-out: catalase (CAT), CAT (gene 847); test: LTEA_HepaRG_CAT: Life Technologies and Expression Analysis (LTEA) Assay for catalase (CAT) using HepaRG (AID 2283452); details: mRNA level, 48 h; actives raise or lower the signal;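 on AC50: TaqMan qRT-PCR signal normalized to ACTB GAPDH and POLR2A housekeeping genes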
How it was run: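 Differentiated HepaRG cells in serum-free induction medium were dosed 48 h in duplicate, eight half-log concentrations from 100 uM in 0.5% DMSO. Transcript measured by TaqMan qRT-PCR, normalised to ACTB/GAPDH/POLR2A, fitted bidirectionally against DMSO.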

Measured: AC50

Fatty acid synthase (Homo sapiens), sequence (P49327 whole entry, looked up): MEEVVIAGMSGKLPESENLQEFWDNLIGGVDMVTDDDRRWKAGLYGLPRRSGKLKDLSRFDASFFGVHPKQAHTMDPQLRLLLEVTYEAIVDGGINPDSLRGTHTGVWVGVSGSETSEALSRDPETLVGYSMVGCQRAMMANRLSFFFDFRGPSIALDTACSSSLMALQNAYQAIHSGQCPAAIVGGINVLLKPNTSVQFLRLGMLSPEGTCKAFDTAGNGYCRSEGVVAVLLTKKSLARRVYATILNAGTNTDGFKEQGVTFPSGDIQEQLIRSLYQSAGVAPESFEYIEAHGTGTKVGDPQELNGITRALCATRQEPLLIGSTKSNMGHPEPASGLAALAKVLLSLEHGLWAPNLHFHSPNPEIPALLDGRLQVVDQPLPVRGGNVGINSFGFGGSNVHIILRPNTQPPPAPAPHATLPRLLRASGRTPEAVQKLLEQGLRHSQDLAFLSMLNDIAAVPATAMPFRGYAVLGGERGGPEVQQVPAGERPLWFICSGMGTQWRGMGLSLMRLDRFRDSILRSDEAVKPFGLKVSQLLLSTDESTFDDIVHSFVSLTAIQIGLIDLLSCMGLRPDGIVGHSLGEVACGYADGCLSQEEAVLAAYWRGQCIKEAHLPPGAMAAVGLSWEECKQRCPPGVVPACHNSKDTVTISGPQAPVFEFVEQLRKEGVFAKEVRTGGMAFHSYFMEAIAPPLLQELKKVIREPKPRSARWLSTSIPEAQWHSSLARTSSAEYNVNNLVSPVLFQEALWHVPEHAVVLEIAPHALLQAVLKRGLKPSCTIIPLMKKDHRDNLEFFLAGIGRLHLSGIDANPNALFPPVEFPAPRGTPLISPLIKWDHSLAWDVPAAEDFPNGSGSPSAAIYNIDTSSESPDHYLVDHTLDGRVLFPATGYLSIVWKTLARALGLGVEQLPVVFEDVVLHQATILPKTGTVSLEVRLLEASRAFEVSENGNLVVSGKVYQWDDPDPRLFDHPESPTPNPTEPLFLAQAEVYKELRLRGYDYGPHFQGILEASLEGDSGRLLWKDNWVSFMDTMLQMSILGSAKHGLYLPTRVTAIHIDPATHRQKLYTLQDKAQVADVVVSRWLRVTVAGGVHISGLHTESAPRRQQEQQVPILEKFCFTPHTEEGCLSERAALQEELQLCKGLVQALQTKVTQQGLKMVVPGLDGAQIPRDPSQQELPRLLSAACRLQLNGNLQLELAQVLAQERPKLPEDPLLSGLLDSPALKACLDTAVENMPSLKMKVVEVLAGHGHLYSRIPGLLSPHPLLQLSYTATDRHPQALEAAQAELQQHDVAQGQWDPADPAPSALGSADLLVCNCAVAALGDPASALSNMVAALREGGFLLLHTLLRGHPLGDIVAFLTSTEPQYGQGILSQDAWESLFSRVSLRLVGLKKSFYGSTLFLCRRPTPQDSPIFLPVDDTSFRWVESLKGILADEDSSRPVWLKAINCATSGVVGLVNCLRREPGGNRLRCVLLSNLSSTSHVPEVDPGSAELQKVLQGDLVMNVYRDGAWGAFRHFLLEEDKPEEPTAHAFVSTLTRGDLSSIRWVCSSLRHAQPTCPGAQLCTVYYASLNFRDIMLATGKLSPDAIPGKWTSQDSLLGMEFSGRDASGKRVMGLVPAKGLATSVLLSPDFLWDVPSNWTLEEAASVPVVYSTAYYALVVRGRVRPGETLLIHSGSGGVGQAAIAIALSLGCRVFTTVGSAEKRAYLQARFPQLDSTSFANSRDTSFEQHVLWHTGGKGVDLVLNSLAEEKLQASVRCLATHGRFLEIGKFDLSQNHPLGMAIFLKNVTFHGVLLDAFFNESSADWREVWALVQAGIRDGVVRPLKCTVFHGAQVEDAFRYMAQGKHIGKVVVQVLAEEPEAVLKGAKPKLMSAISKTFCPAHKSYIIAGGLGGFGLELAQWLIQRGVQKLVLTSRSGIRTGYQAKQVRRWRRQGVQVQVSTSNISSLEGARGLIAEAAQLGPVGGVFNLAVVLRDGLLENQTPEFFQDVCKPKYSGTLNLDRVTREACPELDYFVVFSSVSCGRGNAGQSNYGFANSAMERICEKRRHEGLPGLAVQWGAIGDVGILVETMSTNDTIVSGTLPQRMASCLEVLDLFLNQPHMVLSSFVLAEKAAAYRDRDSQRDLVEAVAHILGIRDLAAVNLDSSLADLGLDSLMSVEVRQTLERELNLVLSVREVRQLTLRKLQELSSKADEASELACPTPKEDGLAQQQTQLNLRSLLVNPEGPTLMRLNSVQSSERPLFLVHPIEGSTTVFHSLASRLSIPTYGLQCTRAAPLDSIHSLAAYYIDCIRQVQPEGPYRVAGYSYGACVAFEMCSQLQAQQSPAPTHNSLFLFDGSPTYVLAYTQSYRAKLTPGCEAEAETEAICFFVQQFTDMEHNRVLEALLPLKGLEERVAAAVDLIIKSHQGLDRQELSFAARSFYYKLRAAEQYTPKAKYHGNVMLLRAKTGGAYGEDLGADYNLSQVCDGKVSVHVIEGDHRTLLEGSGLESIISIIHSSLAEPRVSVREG
Broad substrate specificity ATP-binding cassette transporter ABCG2 (Homo sapiens), sequence (Q9UNQ0 whole entry, looked up): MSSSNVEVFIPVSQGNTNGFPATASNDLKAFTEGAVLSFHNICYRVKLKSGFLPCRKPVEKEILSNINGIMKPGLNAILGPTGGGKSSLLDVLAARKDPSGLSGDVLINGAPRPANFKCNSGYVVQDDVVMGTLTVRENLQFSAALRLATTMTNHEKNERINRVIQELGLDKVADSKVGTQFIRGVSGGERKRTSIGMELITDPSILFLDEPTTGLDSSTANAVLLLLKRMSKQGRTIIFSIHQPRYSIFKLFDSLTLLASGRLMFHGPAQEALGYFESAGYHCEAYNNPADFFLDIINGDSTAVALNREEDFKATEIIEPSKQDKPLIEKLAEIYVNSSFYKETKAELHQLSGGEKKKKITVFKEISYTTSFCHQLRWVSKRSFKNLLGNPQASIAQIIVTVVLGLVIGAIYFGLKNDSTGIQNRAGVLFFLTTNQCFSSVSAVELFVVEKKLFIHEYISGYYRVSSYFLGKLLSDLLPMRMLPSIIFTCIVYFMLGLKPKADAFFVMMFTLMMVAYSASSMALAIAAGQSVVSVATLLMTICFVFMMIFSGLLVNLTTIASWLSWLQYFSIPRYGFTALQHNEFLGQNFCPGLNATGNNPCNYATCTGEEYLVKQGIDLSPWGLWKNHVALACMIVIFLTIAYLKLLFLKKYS

CCSC(=O)N(CC)C1CCCCC1
not listed: [18] | [19] | [20]
inactive: all other assays above

Cc1ccccc1CO[C@@H]1C[C@@]2(C(C)C)CC[C@]1(C)O2
active: [7] 44.4 µM | [18] 35 µM | [11] 50 µM | [15] 75.1 µM
not listed: [19] | [20]
inactive: all other assays above

CCOCCOC(C)=O
active: [7] 50 µM
not listed: [18] | [20]
inactive: all other assays above

CN(C)CCO
not listed: [2] | [18] | [19]
inactive: all other assays above

O=C(O)C(F)(F)C(F)(F)C(F)(F)C(F)(F)C(F)(F)C(F)(F)C(F)(F)C(F)(F)C(F)(F)F
inactive: [3] | [7] | [10] | [12] | [16]
active: [1] 89.3 µM | [4] 16.8 µM | [5] 12.6 µM | [20] 65.3 µM | [6] 35.3 µM | [8] 81.6 µM | [9] 85.5 µM | [11] 85.1 µM | [13] 88.5 µM | [14] 61 µM | [15] 94.8 µM | [17] 76.5 µM

C=CC(N)=O
not listed: [18]
inactive: all other assays above

Oc1c(Cl)c(Cl)c(Cl)c(Cl)c1Cl
active: [1] 6.31 µM | [20] 2.73 µM | [6] 4.5 µM | [7] 7.23 µM | [19] 2.17 µM | [8] 6.85 µM | [9] 6 µM | [10] 1.64 µM | [11] 2.1 µM | [12] 15 µM | [13] 2.09 µM | [14] 3.29 µM | [15] 2.03 µM | [16] 6.05 µM | [17] 1.61 µM
inactive: [3] | [4] | [5]

CCOC(=O)C(O)(c1ccc(Cl)cc1)c1ccc(Cl)cc1
active: [7] 47.1 µM | [11] 73 µM | [14] 38.9 µM
not listed: [18] | [19]
inactive: all other assays above

NS(=O)(=O)C(F)(F)C(F)(F)C(F)(F)C(F)(F)C(F)(F)C(F)(F)C(F)(F)C(F)(F)F
active: [4] 1.8 µM | [5] 50 µM | [6] 11.8 µM | [7] 13.8 µM | [19] 7.67 µM | [8] 24.9 µM | [9] 29.1 µM | [10] 6.91 µM | [11] 9.25 µM | [12] 20.9 µM | [13] 12.5 µM | [14] 7.12 µM | [15] 10.1 µM | [16] 3.42 µM | [17] 16.4 µM
inactive: [1] | [3] | [18]

c1cc2ccc3cccc4ccc(c1)c2c34
active: [3] 5 µM | [7] 24.3 µM | [18] 29.5 µM | [16] 4.08 µM
not listed: [2] | [19]
inactive: all other assays above

Cc1cccc(C)c1N
active: [7] 51.8 µM
not listed: [18] | [19] | [20]
inactive: all other assays above

O=S(=O)(O)C(F)(F)C(F)(F)C(F)(F)C(F)(F)C(F)(F)C(F)(F)F
active: [20] 7.16 µM | [7] 50 µM
not listed: [18] | [19]
inactive: all other assays above

CC1=C2C[C@H]3[C@@H](CC=C4C[C@@H](O)CC[C@@]43C)[C@@H]2CC[C@]12O[C@@H]1C[C@H](C)CN[C@H]1[C@H]2C
active: [7] 34.3 µM | [16] 12.1 µM
inactive: all other assays above
